According to PubChem BioAssay (NCI):
About 79,000 compounds went through this panel and 15% of them were active in at least one assay; those are over-represented in the sample as a whole. A number with no mark means an inactive call. Calls of active or inactive are those of the source. No stated cut-off is given here; in the data, active means growth inhibition above about 70%; inactive means the rest. Where a SMILES comes first, the peptide text is derived from it. [ ]: non-standard residue; d: D form. The star is where a group is joined. Cbz = O=C(OCc1ccccc1)*; Dha = C=C(N)C(=O)O

Tests used:
[1] = NCI Yeast Anticancer Drug Screen. Data for the rad50 strain (AID 155);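 further: 0% = growth of vehicle-only cultures of the same strain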; conditions: S. cerevisiae rad50 strain growth inhibition; at 50.0 µM; hits give high values
Method in brief: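 Vehicle-treated cultures provide the reference for the growth inhibition reported for compound-exposed, repair-deficient yeast.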

[2] = NCI Yeast Anticancer Drug Screen. Data for the mec2-1 strain (AID 157); conditions: S. cerevisiae mec2-1 strain, at 50.0 µM, hits give high values
Method in brief: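 mec2-1 yeast strain, carrying an alteration in DNA damage repair or cell cycle control, was exposed to compounds; growth inhibition was measured relative to vehicle-treated controls.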

[3] = NCI Yeast Anticancer Drug Screen. Data for the sgs1 mgt1 strain (AID 161);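 further: 0% = growth of cultures given vehicle only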; conditions: S. cerevisiae sgs1 mgt1 strain, at 50.0 µM, hits give high values
Method in brief: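 Compounds are added to genetically altered yeast, and growth is compared with cultures given vehicle alone to give percent inhibition.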

[4] = NCI Yeast Anticancer Drug Screen. Data for the cln2 rad14 strain (AID 165);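 further: 0% = growth equal to vehicle treated cultures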; conditions: S. cerevisiae cln2 rad14 strain, at 50.0 µM, hits give high values
Method in brief: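 Yeast carrying cln2 and rad14 alterations (cell cycle control and DNA damage repair) were exposed to compounds. Growth inhibition was measured against vehicle-treated controls.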

[5] = NCI Yeast Anticancer Drug Screen. Data for the bub3 strain (AID 167); conditions: S. cerevisiae bub3 mutant strain, at 50.0 µM, hits give high values
Method in brief: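 Mutant yeast screening strain plus compound; vehicle-treated cultures serve as the 0% inhibition reference.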

[6] = NCI Yeast Anticancer Drug Screen. Data for the mlh1 rad18 strain (AID 175); conditions: S. cerevisiae mlh1 rad18 strain growth inhibition; at 50.0 µM; hits give high values
Method in brief: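 Growth inhibition of the yeast strain was measured after compound exposure and expressed relative to vehicle-treated controls. The strain carries defined defects in DNA damage repair.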

| Structure (SMILES) | growth inhibition [1] [%] | growth inhibition [2] [%] | growth inhibition [3] [%] | growth inhibition [4] [%] | growth inhibition [5] | growth inhibition [6] |
| --- | --- | --- | --- | --- | --- | --- |
| Cc1nn(C(=S)S)c(C)c1N=Nc1ccc(O)cc1 | 9.3 | 10.5 | 16.9 | -16.7 | 5.35% | 18.6% |
| O=C(N/C(=C/c1ccc(Cl)cc1)c1nc2ccccc2c(=O)n1Nc1ccc([N+](=O)[O-])cc1[N+](=O)[O-])c1ccccc1 | -19 | -5 | -19.7 | 0.3 | -21.6% | -17.5% |
| CC(N)C(C)Cc1ccccc1 (stereo not given) | -20.2 | -21.4 | -19.7 | 65.7 | -31.9% | -14.6% |
| CC(C)OC1CC1 | 4.65 | -10.6 | -10.5 | 4.9 | 11.7% | -21% |
| COc1nc(OC)c2cnn(-c3ccc(Cl)cc3)c2n1 | -10.5 | -4.6 | -6.45 | -3 | 3.7% | -7.35% |
| CCOC(=O)Nc1ccc2c(c1Cl)C(=O)c1ccccc1C2=O | -6.85 | -18.1 | -0.2 | 5.65 | 14.3% | -15.6% |
| CCOP(=O)(OCC)c1cc(NC(=O)c2cc(NC(=O)c3cc(NC(=O)Nc4cc(C(=O)Nc5cc(C(=O)Nc6cc(P(=O)(OCC)OCC)c7cccc(P(=O)(OCC)OCC)c7c6)n(C)c5)n(C)c4)cn3C)cn2C)cc2c(P(=O)(OCC)OCC)cccc12 | -5.45 | -1.55 | -16.1 | 19.9 | 2.5% | 10.7% |
| Nc1ncnc2c1cnn2-c1ccc(Cl)cc1 | 42 | 9.15 | 62.6 | -7.2 | 23.8% | 48% |
| CCOC(=O)C(C)N1CCCCCCC1 (stereo not given) | -19.9 | -13.5 | -2.3 | -26.2 | -6.15% | -0.8% |
| CNC(CC(=O)O)C(=O)O (stereo not given) | -0.4 | -3.95 | -14.6 | -15.1 | 2.5% | -3.05% |
| Clc1ccccc1CN1COc2c(ccc3ccccc23)C1 | 35.5 | 14.3 | 32.6 | 19.6 | 25.5% | 22.6% |
| O=c1[nH]c2ccccc2c(=O)n2cccc12 | 10.4 | 23.6 | 7.8 | -7.5 | -5.75% | 1.9% |
| CN(C)C(=O)Nc1cccc(OS(=O)(=O)N(C)C)c1 | 5.4 | 26.1 | 23.2 | -18.6 | 22.9% | 12.6% |
| COc1ccccc1/C=C1/C(=O)ON=C1C | 0.05 | -21.1 | -11.9 | 9.6 | -17.1% | -18.5% |
| N#CC(/C(=N/NC(N)=S)C(=O)Nc1cccc(Cl)c1)c1ccccc1 (stereo not given) | -23.9 | 13.8 | 10.4 | 18.3 | 12.9% | 31.2% |
| CCOP(=O)(OCC)OC1CC(n2cnc3c(N(CC)CC)ncnc32)OC1CO[Si](C)(C)C(C)(C)C (stereo not given) | 19.1 | 8.65 | 54 | 38.8 | 47.9% | -16.1% |
| CC/C(=N/NC(N)=O)C1C=COC=C1 | -5.75 | 2 | -0.1 | -6.8 | -11.8% | 1.2% |
| Clc1ccc(C2SC=Cc3ccccc32)cc1 (stereo not given) | 53.8 | 33.8 | 47.6 | 5.9 | 49.8% | 37.7% |
| COc1ccc2cccc(C(=O)O)c2c1 | 1.3 | -10.3 | -6.5 | 3.35 | -15.6% | -21.6% |
| O=C(OCCCl)C1OC(n2cc(F)c(=O)[nH]c2=O)CC1O (stereo not given) | 23.4 | 3.35 | 2.5 | 8.7 | 2.55% | -3.1% |

| Structure (SMILES) | growth inhibition [1] [%] | growth inhibition [2] [%] | growth inhibition [3] [%] | growth inhibition [4] [%] | growth inhibition [5] | growth inhibition [6] |
| --- | --- | --- | --- | --- | --- | --- |
| CC(C)=CC(=O)OC1C2C(C)=CC(O)C(O)C2(C)C2C3(O)OCC24C(CC(=O)OC14)C(C)C3O (stereo not given) | 56.5 | 38.1 | 23.4 | 48.4 | 53.5% | 86.8% (active) |
| CCc1ccc(NC(=O)C(c2ccccc2)c2ccccc2)cc1 | 8.6 | 13.3 | 2.35 | 11.8 | 20.6% | -9.1% |
| CCc1c(Sc2ccccn2)n(COCc2ccccc2)c(=O)[nH]c1=O | -14.5 | -4.4 | -24.9 | -16.4 | -17.8% | -16.1% |
| COC(CCl)OC | 3.75 | -18.6 | 15.8 | 10.3 | -9.7% | 2.6% |
| CCNC1=C(OC)C(=O)C(NCC)=C(OC)C1=O | -6.2 | 7.25 | 2.6 | -33.6 | 5.3% | -5.8% |
| CCOC(=O)CCNc1nc(N)nc(C)c1NC=O | -11.9 | 5.55 | -16.5 | 9.7 | 5.9% | 16.9% |
| CCOC(=O)C(=O)C1C(=O)Nc2ccccc21 (stereo not given) | -12.4 | -4.9 | -6.35 | -2.5 | -18.4% | -12.6% |
| C=CCCCCCCCCC(=O)NCc1ccncc1 | 56.2 | 29.2 | 59.5 | 50.4 | 41.7% | 86.7% (active) |
| c1ccc2cc(CNCCCCNCCCNCc3ccc4ccccc4c3)ccc2c1 | 63.8 | 38.6 | 62.3 | 46.2 | 85% (active) | 76.3% (active) |
| O=[N+]([O-])c1ccc2c(c1)C(=Nc1ccccc1)c1cc([N+](=O)[O-])cc([N+](=O)[O-])c1-2 | 8.3 | 5.65 | 19.1 | 21.1 | 3.5% | 13.4% |
| CC(C)N(C(=O)C12C3C4C5(C(=O)O)C(C1C35I)C42C(=O)O)C(C)C (stereo not given) | -5.25 | 11.1 | -13.3 | 13.7 | -10.4% | -4.1% |
| CCOC(=O)CCC(C(=O)OCC)c1nc2ccccc2[nH]c1=O (stereo not given) | 12.6 | 11.9 | 12.6 | -2.75 | 14.1% | 14.2% |
| ON(C(=S)Nc1ccccc1)c1ccccc1 | 20.9 | 12.8 | 21.1 | -13.7 | 8.3% | 15.9% |
| CC(=O)OC1CCC2(C)C(=CCC3C2CCC2(C)C(C(C)C(=O)O)CCC32)C1 (stereo not given) | 15.7 | -32.8 | -21.4 | -10.2 | -31.1% | 13% |
| O=[N+]([O-])c1ccc(OP(=O)(O)O)cc1 | -5.9 | 13.3 | -9.85 | 20.2 | 8.95% | -10.2% |
| Clc1ccc(C(Cl)(c2ccc(Cl)cc2)C(Cl)(Cl)Cl)cc1 | -14.1 | -14.4 | -7.4 | -6.2 | 32.9% | 11.8% |
| CC1=CC(=O)[C@@H](O)[C@]2(C)[C@H]3[C@@]4(O)OC[C@]35[C@H]([C@@H](CO)[C@H]4O)[C@@H](OC3OC(CO)C(O)C(O)C3O)C(=O)O[C@@H]5C[C@@H]12 (stereo not given in full) | -9.55 | -14.5 | -19.2 | 2.65 | -25.1% | -25.9% |
| C=C(NC(=O)C(C)NC(=O)OCc1ccccc1)C(=O)N1CCCC1C(=O)NC(C)C(=O)NC (stereo not given) (Cbz-A[Dha]PA-NHMe; configuration not given here) | 3 | -3.95 | -5.05 | 3.4 | -4.35% | -2.4% |
| COc1ccc(C(=O)C(C)C(O)C(=O)O)c(O)c1C (stereo not given) | 8.15 | 14.9 | -1.25 | 2 | -16.5% | 9.15% |
| CCOC(=O)c1c(-c2ccccc2)c(C)cn1C | -16.1 | -26 | -24.9 | 11 | -7.75% | 1% |
